# D1 PAM = enhances dopamine response at the human D1 receptor; P21728; HEK293 TREx D1 cells, calcium flux, dopamine EC20 potentiation; potentiation, % at 10 µM; 360,000 compounds, 0.036% hits; in the data active = potentiation above about 30%; also: 0% is about no effect
# Target sequence (P21728 whole entry, looked up): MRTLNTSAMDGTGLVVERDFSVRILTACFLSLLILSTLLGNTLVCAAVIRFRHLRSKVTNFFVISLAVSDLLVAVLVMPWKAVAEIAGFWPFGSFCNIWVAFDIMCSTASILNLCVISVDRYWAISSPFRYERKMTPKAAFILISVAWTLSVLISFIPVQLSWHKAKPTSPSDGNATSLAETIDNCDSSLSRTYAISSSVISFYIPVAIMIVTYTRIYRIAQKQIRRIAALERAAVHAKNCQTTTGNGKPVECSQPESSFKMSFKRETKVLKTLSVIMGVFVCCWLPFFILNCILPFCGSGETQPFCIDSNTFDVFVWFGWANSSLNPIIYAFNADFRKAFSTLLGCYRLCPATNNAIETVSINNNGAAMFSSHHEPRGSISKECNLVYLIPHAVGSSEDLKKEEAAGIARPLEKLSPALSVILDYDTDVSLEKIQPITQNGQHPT
# DRD3 antagonist = D3 dopamine receptor (human) antagonism | P35462 | D3R cells, DiscoveRx beta-arrestin luminescence, antagonist mode; stronger effect = lower value | max response, negative = inhibition, % | 360,000 compounds, 2.5% hits; in the data active = max response below about -50%; inconclusive = no clear call, values can overlap the other calls; also: % is scaled to controls: 0 for no effect and ±100 for the full control effect
#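 Cells plated overnight at 1500 cells/well, then exposed to library compounds with dopamine controls for 90 minutes at 37 degrees C. DiscoveRx reagent added for 30–60 minutes at room temperature; luminescence read, quantitative HTS format.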
# D1 ag = human D1 receptor agonism; AID 504660; activation, % at 2 µM; HEK293 T-REx D1 cells, calcium flux, agonist mode; P21728; 360,000 compounds, 1% hits; in the data active = activation above about 30%; also: 0% is about no effect
#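 Agonism was scored from calcium flux recorded over 180 s (1 read/s) after pintool compound addition, following a 10-cycle baseline. Cells were inducible force-coupled HEK293 TREx D1, plated overnight at 30 C and loaded with no-wash calcium dye.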
# DRD3 agonist = activates the human D3 dopamine receptor | D3R DiscoveRx beta-arrestin cells, luminescence, 90 min | max activation, % | P35462 | 410,000 compounds, 0.58% hits; in the data active = max activation above about 30%; also: 0% is about no effect
#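 Cells at 1500/well, incubated overnight, then treated with pinned compounds (dopamine as control) for 90 min at 37 degrees C. DiscoveRx reagent added for 30 - 60 minutes at room temperature; luminescence read.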
# D1 antagonist = antagonists of human D1 dopamine receptor; P21728; HEK293 TREx D1 cells, calcium flux, dopamine EC80; stronger effect = lower value; activity change, negative = inhibition, % at 10 µM; 360,000 compounds, 3.2% hits; AID 504652; in the data active = activity change below about -30%; also: % is scaled to controls: 0 for no effect and ±100 for the full control effect
#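 Allosteric or orthosteric antagonism assessed as attenuation of the calcium response to EC80 dopamine, added 180 s after compound, in induced HEK293 Trex D1 cells loaded with no-wash calcium dye.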
# Numbers without * were called inactive; ? = inconclusive; / = no result shown; ! = repeats disagree. Most compounds without a hit are left out; they make up all but 6% or so of the library.
SMILES,D1 PAM,DRD3 antagonist,D1 ag,DRD3 agonist,D1 antagonist
COc1cc(Cl)ccc1OC1(C)CCN(Cc2ccc(-c3ccccn3)cc2)C1 (stereo not given),/,?,/,45*,/
O=C(Cc1ccccc1)Nc1cccc(N2CCCC2)c1,3,-19,1,-11,-35*
C=CCc1ccccc1OCC(O)CN1CCN(CCN2C(=O)c3cccc4cccc(c34)C2=O)CC1 (stereo not given),-8,-4,6,-34,-69*
O=C1c2ccccc2[C@@H]2C[C@@H](O)[C@H](Nc3cccc(C(F)(F)F)c3)CCN12,/,?,/,-27,/
CCCNC(=O)c1ccccc1NC(=O)c1ccc(CSc2ccccc2)cc1,-8,21,40*,-2,-46*
Cc1ccc(C(=O)CC2(O)C(=O)N(Cc3ccccc3)c3ccccc32)c(C)c1 (stereo not given),12,/,58*,3,-15
CCOc1ccc(NC(=O)CNC(=O)c2nn(-c3ccc(OC)c(OC)c3)c(=O)c3ccccc23)cc1,1,86,-2,37*,-4
CCn1cnc2c(Nc3ccc(CCC(=O)N=C(N)N)cc3)nc(C#N)nc21,-2,/,0,/,-1
Cc1oc(-c2cccc(Cl)c2)nc1CN1CCC(C(=O)N2CCN(c3ccccc3F)CC2)CC1,4,-63*,11,-12,-8
Cc1ccc(Cn2c(SCCN3CCCCC3)nc3c2c(=O)[nH]c(=O)n3C)cc1,-3,-18,-1,-3,-43*
O=C(c1cccs1)c1ccc(-c2cccs2)s1,-2,?,70*,-9,-38*
Cn1c(CN2CCCC2)nc2cc(NS(=O)(=O)c3ccccc3)ccc21,-4,-80*,6,-35,4
COc1ccc(OC)c(/C=C2\S/C(=N/NC(=O)c3ccc4ccccc4c3)NC2=O)c1,-2,2,6,1,-22
CNCCC1Sc2ccccc2Oc2ccccc21 (stereo not given),-8,-4,81*,-12,11
C/C=C/C(=O)Nc1cccc(C2=NOC3(C2)C[C@H](C(N)=O)N(C(=O)/C=C/C)C3)c1 (stereo not given in full),-1,-25,0,-19,-42*
Cc1nnc(N2CCCC(C(=O)Nc3cccc(C(F)(F)F)c3)C2)c2nn(-c3ccccc3)c(C)c12 (stereo not given),2,/,0,10,15
Cc1ccc(-n2cc(CNCCN3CCOC3=O)c(-c3cccc(C)c3)n2)cc1,-5,-17,4,-15,-5
CC(=O)Nc1cc(C(F)(F)F)ccc1Oc1cccc(Br)c1,-12,30,30*,2,-5
CCn1c(SC(C)C(=O)NCC2CCCO2)nc2scc(-c3ccccc3)c2c1=O (stereo not given),-5,5,0,2,-26
COc1cccc(C(=O)N/N=C(/c2ccccc2)c2ccccn2)c1,-2,-30,4,-4,-62*
NS(=O)(=O)c1ccc(CCNC(=O)COC(=O)CCc2c[nH]c3ccccc23)cc1,/,3,/,-17,/
OCC1(Cc2ccccc2)CCN(Cc2cnc(-c3ccc(Cl)cc3)nc2)CC1,-6,6,8,-15,7
COc1ccccc1N1CCN(C(=O)c2cc(-c3ccc(F)cc3)on2)CC1,1,-2,3,2,2
CCC(=O)Nc1cccc(NC(=S)NC(=O)c2cccc(C)c2)c1,1,-6,9,-1,-38*
C[C@H](CO)N1C[C@H](C)[C@@H](CN(C)C(=O)Nc2ccccc2)Oc2c(NS(=O)(=O)c3cccs3)cccc2C1=O,/,30,/,7,/
SMILES,D1 PAM,DRD3 antagonist,D1 ag,DRD3 agonist,D1 antagonist
CCn1nc(-c2ccccc2)c(-c2ccccc2)c(C(=O)Nc2ccccc2C(N)=O)c1=O,0,/,7,1,-42*
CCOc1ccccc1NC(=O)CSc1nc2cc(OC)c(OC)cc2c2nc(-c3ccccc3)nn12,2,/,1,-6,-9
O=C(c1c[nH]c2ccccc12)C(O)C(c1ccccc1)N1CCOCC1 (stereo not given),-2,-25,0,-7,-20
CCOC(=O)C1CCN(S(=O)(=O)c2cc(-c3onc(C)c3C)ccc2OC)CC1,-1,/,1,-1,30
NC(N)=N/N=C/c1cc([N+](=O)[O-])ccc1O,-5,-10,1,-5,7
CNCc1c(OCc2ccc(F)cc2)ccc2ccccc12,-18,-61*,23,-25,-33*
COc1ccc(-c2oc3ccc(N4CCOCC4)cc3c2C#CC2(O)CCCCC2)cc1,/,90,/,84*,/
Brc1c(OCCOCCn2cncn2)ccc2ccccc12,-2,-2,1,-6,1
COc1cccc(CNC(=O)c2cc(S(=O)(=O)N3CCCCC3)ccc2C)c1,/,-1,/,0,/
COc1cc(CNn2c(C)n[nH]c2=S)cc(Cl)c1OCc1ccc(F)cc1,-2,-29,37*,-20,-1
O=C(COC(=O)C1CCN(S(=O)(=O)c2cccs2)CC1)Nc1ccc(F)cc1Cl,/,3,/,2,/
Cc1ccc(S(=O)(=O)/N=C2\C(=O)c3ccccc3C([O-])=C2n2cc[n+](CCC(C)C)c2)cc1,1,-76*,1,12,19
O=C(NCC1CCCO1)C1CCCN(S(=O)(=O)c2ccc(Cl)cc2)C1 (stereo not given),-10,16,1,34*,0
N#CC(C#N)=C1C=CC=CN1/C(=C\c1ccco1)C(=O)c1ccc(-c2ccccc2)cc1,-5,-92*,1,-11,-20
COc1ccccc1CNCC(=O)NCc1ccc(C)cc1,-4,-87*,4,-20,4
Cc1ccc(CNC(=O)COc2cccc3c2OC(C)(C)C3)cc1,-3,-9,8,-13,-8
Cc1cccc(/C=C(\c2nc3ccccc3[nH]2)S(=O)(=O)c2ccccc2)c1,-2,-62*,11,-16,-2
Cc1ccc(S(=O)(=O)Nc2ccc3c(c2)nc(CCN2CCCC2)n3C)cc1,-4,-57*,18,-14,-17
CC1(C(=O)NS(=O)(=O)c2cccs2)CCN1C(=O)CC1CC1 (stereo not given),/,23,/,5,/
COc1cccc(-c2c(C(=O)N/N=C/c3ccncc3)nnn2-c2nonc2N)c1,-6,2,4,4,7
Cc1c(NC(=O)C(C)OC(=O)c2ccc(NC(=O)CC#N)cc2)c(=O)n(-c2ccccc2)n1C (stereo not given),1,5,2,11,-33*
COc1ccc(CCNC(=O)c2ccc(Cl)c(S(=O)(=O)N3CCCC3)c2)cc1,-1,10,8,4,-50*
CCOC(=O)c1cccc(-n2nnc3c(sc4nc(C)c(Br)c(C)c43)c2=O)c1,2,/,-1,-1,6
O=[N+]([O-])c1ccc(N/N=C/c2cccc(O)c2O)c(S(=O)(=O)N2CCOCC2)c1,-13,-64*,58*,-8,-76*
O=C(CSCc1cnn(-c2ccccc2)c1-n1cccc1)NCc1cccnc1,-4,-3,21,-9,10
COc1ccc(OCc2cc(C(=O)N3CCC(c4ccccc4)CC3)no2)c(Cl)c1,-5,17,35*,-4,-3

# Screening data (PubChem)
